# Experimental data taken from article PMC8384837, “Expanding the binding specificity for RNA recognition by a PUF domain”.
# Experiments:
# Assay in all cases: yeast three-hybrid, YBZ-1, SC-Leu-His + 0.5 mM 3-AT, 4 days
# Settings in all cases: tags: N-Gal4 AD-HA kept; label: inside an RPR1-promoter hybrid RNA with tandem MS2 sites; ssRNA
# [1] = target: PUM1 PUF domain R3-MPR (Homo sapiens, UniProt Q14671 828-1176, C935M;R936P;Q939R)
# Procedure, shortened: (§1)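 Matching RNA elements and Pumilio-1 PUF domain libraries, randomized at the three base-contacting residues of every repeat, were co-expressed from a centromeric plasmid in strain YBZ-1 (LexA–MS2 coat fusion, HIS3 reporter). The repeat regions were PCR-amplified and Illumina-sequenced from cells grown four days on SC-Leu (input) or SC-Leu-His + 0.5 mM 3-AT (selection). The interaction score is the log change in variant frequency from input to selection. It is computed in log2, with a pseudocount of 1 for absent variants.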
# [2] = target: PUM1 PUF domain R2-LWH (Homo sapiens, UniProt Q14671 828-1176, N899L;Y900W;Q903H)
# Chain of PUM1 PUF domain R2-LWH (Q14671 828-1176 N899L/Y900W/Q903H): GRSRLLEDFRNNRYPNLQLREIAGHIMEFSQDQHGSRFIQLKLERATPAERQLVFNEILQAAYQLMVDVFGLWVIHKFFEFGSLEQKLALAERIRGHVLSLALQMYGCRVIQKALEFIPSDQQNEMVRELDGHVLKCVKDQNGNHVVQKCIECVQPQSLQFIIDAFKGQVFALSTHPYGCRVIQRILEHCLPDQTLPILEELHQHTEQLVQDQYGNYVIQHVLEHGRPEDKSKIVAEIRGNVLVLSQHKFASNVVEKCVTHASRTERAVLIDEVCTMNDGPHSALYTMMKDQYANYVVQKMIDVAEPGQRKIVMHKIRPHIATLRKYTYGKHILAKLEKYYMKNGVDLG
# Procedure, shortened: as §1
# [3] = target: PUM1 PUF domain R5-PRH (Homo sapiens, UniProt Q14671 828-1176, C1007P;Q1011H)
# Procedure, shortened: as §1
# [4] = target: PUM1 PUF domain R5-CKR (Homo sapiens, UniProt Q14671 828-1176, R1008K;Q1011R)
# Procedure, shortened: as §1
# [5] = target: PUM1 PUF domain R5-GHL (Homo sapiens, UniProt Q14671 828-1176, C1007G;R1008H;Q1011L)
# Chain of PUM1 PUF domain R5-GHL (Q14671 828-1176 C1007G/R1008H/Q1011L): as the sequence (Q14671 828-1176 N899L/Y900W/Q903H) above, with L72N, W73Y, H76Q, C180G, R181H, Q184L counted along it
# Procedure, shortened: as §1
# [6] = target: PUM1 PUF domain R7-ERG (Homo sapiens, UniProt Q14671 828-1176, S1079E;N1080R;E1083G)
# Procedure, shortened: as §1
# [7] = target: T1, PUM1 PUF domain R6-RWA (Homo sapiens, UniProt Q14671 828-1176, N1043R;Y1044W;Q1047A)
# T1 sequence: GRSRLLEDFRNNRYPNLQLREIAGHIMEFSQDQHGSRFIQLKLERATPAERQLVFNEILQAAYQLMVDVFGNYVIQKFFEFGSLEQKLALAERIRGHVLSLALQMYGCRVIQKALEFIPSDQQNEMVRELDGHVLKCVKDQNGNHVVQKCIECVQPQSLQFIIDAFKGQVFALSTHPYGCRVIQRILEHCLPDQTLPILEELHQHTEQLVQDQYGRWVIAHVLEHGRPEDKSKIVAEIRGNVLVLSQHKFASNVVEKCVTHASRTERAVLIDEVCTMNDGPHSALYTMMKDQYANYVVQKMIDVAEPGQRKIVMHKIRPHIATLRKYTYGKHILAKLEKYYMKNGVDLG
# Procedure, shortened: as §1
# [8] = target: PUM1 PUF domain R1-NSR (Homo sapiens, UniProt Q14671 828-1176, S863N;R864S;Q867R)
# Procedure, shortened: as §1
# [9] = target: PUM1 PUF domain R1-RTT (Homo sapiens, UniProt Q14671 828-1176, S863R;R864T;Q867T)
# Chain of PUM1 PUF domain R1-RTT (Q14671 828-1176 S863R/R864T/Q867T): as the sequence (Q14671 828-1176 N899L/Y900W/Q903H) above, with S36R, R37T, Q40T, L72N, W73Y, H76Q counted along it
# Procedure, shortened: as §1
sequence,measurement,setting,value
GGCUAGAACUAGUGGAUCCCCCGGCGCCCGGCGGCUCGAGCCCGGGUAAGUGUAAUUAGUCUGCAUGCCGCCGGGCGCCAUGCCUGCAGGUCGACUCUAGAAAACAUG,binding signal,[1],2.67 log2 enrichment (interaction score)
GGCUAGAACUAGUGGAUCCCCCGGCGCCCGGCGGCUCGAGCCCGGGUAAGUGUAAAAAGUCUGCAUGCCGCCGGGCGCCAUGCCUGCAGGUCGACUCUAGAAAACAUG,binding signal,[2],7.08 log2 enrichment (interaction score)
GGCUAGAACUAGUGGAUCCCCCGGCGCCCGGCGGCUCGAGCCCGGGUAAGUGUUAAUAGUCUGCAUGCCGCCGGGCGCCAUGCCUGCAGGUCGACUCUAGAAAACAUG,binding signal,[3],3.48 log2 enrichment (interaction score)
same,binding signal,[4],1.55 log2 enrichment (interaction score)
same,binding signal,[5],3.73 log2 enrichment (interaction score)
GGCUAGAACUAGUGGAUCCCCCGGCGCCCGGCGGCUCGAGCCCGGGUAAGUGUGAAUAGUCUGCAUGCCGCCGGGCGCCAUGCCUGCAGGUCGACUCUAGAAAACAUG,binding signal,[3],2.93 log2 enrichment (interaction score)
same,binding signal,[5],2.8 log2 enrichment (interaction score)
GGCUAGAACUAGUGGAUCCCCCGGCGCCCGGCGGCUCGAGCCCGGGUAAGUUUAAAUAGUCUGCAUGCCGCCGGGCGCCAUGCCUGCAGGUCGACUCUAGAAAACAUG,binding signal,[6],4.23 log2 enrichment (interaction score)
GGCUAGAACUAGUGGAUCCCCCGGCGCCCGGCGGCUCGAGCCCGGGUAAGUGAAAAUAGUCUGCAUGCCGCCGGGCGCCAUGCCUGCAGGUCGACUCUAGAAAACAUG,binding signal,[7],4.28 log2 enrichment (interaction score)
GGCUAGAACUAGUGGAUCCCCCGGCGCCCGGCGGCUCGAGCCCGGGUAAGUGUAAAUCGUCUGCAUGCCGCCGGGCGCCAUGCCUGCAGGUCGACUCUAGAAAACAUG,binding signal,[8],2.5 log2 enrichment (interaction score)
GGCUAGAACUAGUGGAUCCCCCGGCGCCCGGCGGCUCGAGCCCGGGUAAGUGUAAAUGGUCUGCAUGCCGCCGGGCGCCAUGCCUGCAGGUCGACUCUAGAAAACAUG,binding signal,[9],3.14 log2 enrichment (interaction score)
